# Reference: the supplement of paper PMC10849652
# Of roughly 7,900 targets only a part is listed; those with a hit were picked by preference. About 0.6% of all pairs of compound and target were hits. Values without a mark were called inactive.
# How the values were obtained:
# Test in all cases: log2 fold change, soluble protein after heating vs DMSO (PISA); higher = thermal stabilisation; K562 cells, 10 uM, 30 min; active = over 0.2 and 3.5 SD of the protein, either way, in both replicates (recomputed)
# [1] = compound: CS(=O)(=O)c1ccc(-c2cnc(N)c(C(=O)Nc3ccccc3)n2)cc1
# In short: (§1)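 K562 cells at 2×10^6 cells/mL were exposed to 10 μM compound for 30 min, then aliquots were heated for 3 min across 48°C-58°C, pooled, and extracted in PBS containing 0.5% NP-40 at 4°C. The supernatant after 21,000xg for 90 min was taken as soluble protein and measured by TMTpro 16plex LC-MS/MS with channel sums equalised. Thermal stability is reported relative to control samples, with values from duplicates. Fold changes are given on a log2 scale.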
# [2] = compound: C[C@@H](Oc1cc(-c2cnn(C3CCNCC3)c2)cnc1N)c1c(Cl)ccc(F)c1Cl [crizotinib]
# In short: as §1
# [3] = compound: C[C@@H]1COCCN1C2=NC(=NC(=C2)C3(CC3)S(=O)(=O)C)C4=C5C=CNC5=CC=C4
# In short: as §1
# [4] = compound: C[C@H](C1=CC=C(C=C1)C(=O)NC2=C3C=CNC3=NC=C2)N
# In short: as §1
# [5] = compound: C[C@H](Nc1ncnc2nc[nH]c12)c1cc2cccc(Cl)c2c(=O)n1-c1ccccc1 [duvelisib]
# In short: as §1
# [6] = compound: Cc1cc(Nc2cc(CN3CCOCC3)c3nc(C)c(Cc4ccc(Cl)cc4F)n3n2)n[nH]1 [gandotinib]
# In short: as §1
# [7] = compound: Cc1cc(Nc2cc(N3CCN(C)CC3)nc(Sc3ccc(NC(=O)C4CC4)cc3)n2)n[nH]1 [tozasertib]
# In short: as §1
# [8] = compound: Cc1cc(SCc2sc(-c3ccc(C(F)(F)F)cc3)nc2C)ccc1OCC(=O)O
# In short: as §1
# [9] = compound: Cc1ccc(-n2nc(C(C)(C)C)cc2NC(=O)Nc2ccc(OCCN3CCOCC3)c3ccccc23)cc1 [doramapimod]
# In short: as §1
# [10] = compound: Cc1ccc(C(=O)N(CCCN)[C@@H](c2nc3cc(Cl)ccc3c(=O)n2Cc2ccccc2)C(C)C)cc1 [ispinesib]
# In short: as §1
# Sequence of UniProt Q13795 (Q13795 whole entry, looked up): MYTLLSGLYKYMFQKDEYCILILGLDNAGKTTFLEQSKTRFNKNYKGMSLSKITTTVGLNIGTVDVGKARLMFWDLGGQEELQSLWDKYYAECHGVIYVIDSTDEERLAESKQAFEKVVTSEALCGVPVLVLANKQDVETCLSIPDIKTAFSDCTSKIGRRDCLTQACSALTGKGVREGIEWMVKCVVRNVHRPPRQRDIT
# Sequence of UniProt Q4G176 (Q4G176 whole entry, looked up): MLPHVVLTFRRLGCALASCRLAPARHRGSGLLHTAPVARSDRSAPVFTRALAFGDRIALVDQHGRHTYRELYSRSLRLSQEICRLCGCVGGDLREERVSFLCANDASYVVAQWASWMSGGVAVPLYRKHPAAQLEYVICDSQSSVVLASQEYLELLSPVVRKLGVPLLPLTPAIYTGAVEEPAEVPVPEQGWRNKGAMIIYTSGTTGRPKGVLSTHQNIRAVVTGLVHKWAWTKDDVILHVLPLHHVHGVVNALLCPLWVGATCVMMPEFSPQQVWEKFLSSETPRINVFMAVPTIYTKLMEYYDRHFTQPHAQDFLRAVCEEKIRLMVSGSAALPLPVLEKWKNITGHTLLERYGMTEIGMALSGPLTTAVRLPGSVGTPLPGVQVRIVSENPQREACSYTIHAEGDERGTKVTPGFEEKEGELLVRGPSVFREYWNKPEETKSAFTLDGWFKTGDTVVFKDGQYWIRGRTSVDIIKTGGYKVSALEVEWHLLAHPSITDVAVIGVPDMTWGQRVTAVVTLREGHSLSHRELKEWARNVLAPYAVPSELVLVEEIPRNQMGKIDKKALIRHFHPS
# Sequence of UniProt Q9Y6E2 (Q9Y6E2 whole entry, looked up): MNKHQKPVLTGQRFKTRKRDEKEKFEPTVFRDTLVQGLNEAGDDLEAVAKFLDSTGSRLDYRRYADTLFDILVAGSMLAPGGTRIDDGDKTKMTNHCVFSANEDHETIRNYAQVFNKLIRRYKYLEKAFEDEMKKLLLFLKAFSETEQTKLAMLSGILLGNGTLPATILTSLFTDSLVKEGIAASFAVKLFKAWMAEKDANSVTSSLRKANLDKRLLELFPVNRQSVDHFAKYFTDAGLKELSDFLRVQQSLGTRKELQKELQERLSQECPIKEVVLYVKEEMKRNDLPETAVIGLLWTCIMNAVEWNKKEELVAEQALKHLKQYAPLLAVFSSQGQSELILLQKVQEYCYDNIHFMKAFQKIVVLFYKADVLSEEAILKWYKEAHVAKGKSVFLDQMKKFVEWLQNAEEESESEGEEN
# Sequence of UniProt Q07960 (Q07960 whole entry, looked up): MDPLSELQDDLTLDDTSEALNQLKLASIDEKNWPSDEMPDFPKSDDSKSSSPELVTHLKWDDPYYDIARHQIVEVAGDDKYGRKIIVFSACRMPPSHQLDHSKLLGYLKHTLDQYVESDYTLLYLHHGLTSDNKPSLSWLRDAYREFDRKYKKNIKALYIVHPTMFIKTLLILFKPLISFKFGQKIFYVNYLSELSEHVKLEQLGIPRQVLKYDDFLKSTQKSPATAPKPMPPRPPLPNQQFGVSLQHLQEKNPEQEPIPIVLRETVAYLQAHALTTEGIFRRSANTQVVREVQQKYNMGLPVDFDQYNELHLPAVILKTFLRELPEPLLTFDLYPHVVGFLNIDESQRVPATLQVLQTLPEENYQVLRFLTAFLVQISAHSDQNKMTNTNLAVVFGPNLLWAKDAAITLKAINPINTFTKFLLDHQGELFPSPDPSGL
# Sequence of UniProt Q8N6S5 (Q8N6S5 whole entry, looked up): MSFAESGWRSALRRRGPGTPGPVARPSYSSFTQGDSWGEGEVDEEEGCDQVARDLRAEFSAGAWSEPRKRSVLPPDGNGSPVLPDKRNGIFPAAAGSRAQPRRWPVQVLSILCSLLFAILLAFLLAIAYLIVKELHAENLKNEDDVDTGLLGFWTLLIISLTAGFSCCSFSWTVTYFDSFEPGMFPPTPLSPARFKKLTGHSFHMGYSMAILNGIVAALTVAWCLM
# Sequence of UniProt Q9NXW9 (Q9NXW9 whole entry, looked up): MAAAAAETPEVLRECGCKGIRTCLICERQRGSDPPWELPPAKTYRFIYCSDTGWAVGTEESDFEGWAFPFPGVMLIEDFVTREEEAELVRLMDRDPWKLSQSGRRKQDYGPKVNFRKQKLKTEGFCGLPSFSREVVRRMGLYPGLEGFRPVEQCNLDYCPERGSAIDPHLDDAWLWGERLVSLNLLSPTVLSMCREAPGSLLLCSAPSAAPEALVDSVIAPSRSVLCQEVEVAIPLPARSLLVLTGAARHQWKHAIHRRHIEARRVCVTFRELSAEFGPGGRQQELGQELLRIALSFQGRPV
# Sequence of UniProt Q9NYF8 (Q9NYF8 whole entry, looked up): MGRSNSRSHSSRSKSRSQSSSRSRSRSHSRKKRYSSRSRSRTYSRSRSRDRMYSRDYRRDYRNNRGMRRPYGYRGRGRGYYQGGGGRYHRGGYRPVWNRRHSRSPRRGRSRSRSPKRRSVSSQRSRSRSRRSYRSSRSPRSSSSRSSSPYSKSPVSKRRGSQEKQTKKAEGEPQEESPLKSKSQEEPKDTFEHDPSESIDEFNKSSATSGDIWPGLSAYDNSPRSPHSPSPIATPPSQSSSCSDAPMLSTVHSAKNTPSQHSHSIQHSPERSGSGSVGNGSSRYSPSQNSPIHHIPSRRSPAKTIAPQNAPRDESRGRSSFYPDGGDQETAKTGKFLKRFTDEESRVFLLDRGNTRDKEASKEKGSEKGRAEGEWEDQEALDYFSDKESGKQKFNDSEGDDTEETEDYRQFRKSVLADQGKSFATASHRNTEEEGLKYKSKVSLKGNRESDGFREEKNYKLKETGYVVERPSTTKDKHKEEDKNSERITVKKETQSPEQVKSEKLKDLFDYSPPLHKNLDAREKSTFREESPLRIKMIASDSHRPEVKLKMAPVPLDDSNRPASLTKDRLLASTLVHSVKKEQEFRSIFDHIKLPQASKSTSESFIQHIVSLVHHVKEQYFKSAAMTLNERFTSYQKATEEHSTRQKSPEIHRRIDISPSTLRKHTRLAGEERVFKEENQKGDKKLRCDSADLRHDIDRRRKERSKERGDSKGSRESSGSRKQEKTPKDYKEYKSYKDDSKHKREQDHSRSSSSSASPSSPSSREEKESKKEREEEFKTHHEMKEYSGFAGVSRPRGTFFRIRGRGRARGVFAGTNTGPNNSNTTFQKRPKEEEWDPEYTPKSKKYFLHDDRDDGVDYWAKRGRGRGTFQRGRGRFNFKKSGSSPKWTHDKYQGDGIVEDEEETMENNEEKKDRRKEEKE
# Sequence of UniProt Q4L235 (Q4L235 whole entry, looked up): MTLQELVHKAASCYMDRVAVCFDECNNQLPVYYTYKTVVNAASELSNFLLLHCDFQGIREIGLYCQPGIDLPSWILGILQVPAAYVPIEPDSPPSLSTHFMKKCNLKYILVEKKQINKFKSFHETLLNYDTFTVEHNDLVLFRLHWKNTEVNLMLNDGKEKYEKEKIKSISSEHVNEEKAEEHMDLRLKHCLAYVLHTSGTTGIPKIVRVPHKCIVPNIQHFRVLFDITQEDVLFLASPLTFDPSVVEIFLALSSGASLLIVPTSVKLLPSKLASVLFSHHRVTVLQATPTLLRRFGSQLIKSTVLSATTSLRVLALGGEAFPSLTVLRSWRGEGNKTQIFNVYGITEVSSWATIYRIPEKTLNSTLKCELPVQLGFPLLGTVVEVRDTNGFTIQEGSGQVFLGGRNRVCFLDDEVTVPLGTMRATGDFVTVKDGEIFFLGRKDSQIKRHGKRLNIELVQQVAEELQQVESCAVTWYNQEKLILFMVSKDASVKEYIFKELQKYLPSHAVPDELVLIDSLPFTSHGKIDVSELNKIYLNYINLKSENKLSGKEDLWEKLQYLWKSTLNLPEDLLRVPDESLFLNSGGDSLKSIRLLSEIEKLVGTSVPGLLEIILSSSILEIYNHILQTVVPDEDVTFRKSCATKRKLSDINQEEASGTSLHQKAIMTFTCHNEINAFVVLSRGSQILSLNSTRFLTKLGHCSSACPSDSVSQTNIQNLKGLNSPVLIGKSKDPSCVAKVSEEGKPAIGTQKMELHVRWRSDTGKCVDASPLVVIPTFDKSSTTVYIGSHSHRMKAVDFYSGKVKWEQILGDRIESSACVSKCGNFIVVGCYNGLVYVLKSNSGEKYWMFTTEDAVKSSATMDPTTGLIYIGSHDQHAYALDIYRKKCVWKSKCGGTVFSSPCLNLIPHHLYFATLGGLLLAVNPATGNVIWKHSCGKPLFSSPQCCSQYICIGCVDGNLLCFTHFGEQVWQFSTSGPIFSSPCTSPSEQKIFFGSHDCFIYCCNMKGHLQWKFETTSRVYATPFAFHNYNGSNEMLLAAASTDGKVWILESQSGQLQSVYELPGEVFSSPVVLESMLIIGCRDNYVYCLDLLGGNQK
# Sequence of UniProt Q13685 (Q13685 whole entry, looked up): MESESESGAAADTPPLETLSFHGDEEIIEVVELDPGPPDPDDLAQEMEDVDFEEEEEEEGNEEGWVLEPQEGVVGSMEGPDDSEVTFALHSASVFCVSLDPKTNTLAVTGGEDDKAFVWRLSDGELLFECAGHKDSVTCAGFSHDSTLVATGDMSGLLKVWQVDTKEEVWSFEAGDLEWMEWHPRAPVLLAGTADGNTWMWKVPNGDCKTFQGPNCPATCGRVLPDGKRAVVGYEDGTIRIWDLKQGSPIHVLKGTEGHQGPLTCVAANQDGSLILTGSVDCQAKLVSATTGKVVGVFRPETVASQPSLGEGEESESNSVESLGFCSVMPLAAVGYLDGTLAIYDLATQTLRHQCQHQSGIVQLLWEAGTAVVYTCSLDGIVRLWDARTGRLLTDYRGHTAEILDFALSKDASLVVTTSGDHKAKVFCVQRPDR
# Sequence of UniProt Q9BRQ8 (Q9BRQ8 whole entry, looked up): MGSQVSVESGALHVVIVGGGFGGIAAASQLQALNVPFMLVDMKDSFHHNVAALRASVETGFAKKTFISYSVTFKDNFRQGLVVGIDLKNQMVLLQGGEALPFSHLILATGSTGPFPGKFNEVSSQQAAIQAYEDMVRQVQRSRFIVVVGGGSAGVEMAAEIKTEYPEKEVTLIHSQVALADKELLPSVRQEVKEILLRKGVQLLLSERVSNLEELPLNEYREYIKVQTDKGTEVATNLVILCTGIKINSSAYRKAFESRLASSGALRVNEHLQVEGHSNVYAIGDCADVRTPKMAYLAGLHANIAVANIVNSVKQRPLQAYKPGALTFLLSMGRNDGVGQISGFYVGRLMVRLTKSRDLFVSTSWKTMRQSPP
Target,log2 fold change [1],log2 fold change [2],log2 fold change [3],log2 fold change [4],log2 fold change [5],log2 fold change [6],log2 fold change [7],log2 fold change [8],log2 fold change [9],log2 fold change [10]
ARHGAP1 (UniProt Q07960),0.011,0.154,0.038,-0.003,0.057,0.011,0.046,0,-0.039,0.235 (active)
ASH2L (UniProt Q9UBL3),0.008,0.126,0.046,0.058,0.028,0.004,0.068,0.02,-0.068,0.036
ATRN (UniProt O75882),-0.049,0.01,0.116,0.087,-0.028,-0.002,-0.003,0.071,-0.238,–
ADD1 isoform 3 (UniProt P35611),0.018,0.005,-0.011,-0.109,0.011,-0.054,-0.008,-0.015,0.001,0.045
ATP23 (UniProt Q9Y6H3),-0.002,-0.116,0.044,0.072,-0.124,-0.128,0.002,0.046,-0.051,-0.188
ARL3 (UniProt P36405),0.029,0.041,0.019,-0.017,0.08,0.025,0.033,-0.012,-0.003,0.063
ADK (UniProt P55263),0.144,0.275,0.034,-0.105,0.114,0.276,0.015,-0.061,-0.039,0.112
ARL6IP4 (UniProt Q66PJ3),0.014,0.026,0.036,-0.093,0.039,0.114,-0.005,-0.038,0.013,-0.051
ANAPC2 (UniProt Q9UJX6),-0.025,-0.084,0.034,0.035,0.027,-0.044,0.012,0.028,0.022,-0.02
BRAP (UniProt Q7Z569),0.027,-0.205,0.008,-0.01,-0.046,-0.024,0.072,0.093,0.081,-0.089
BCLAF1 (UniProt Q9NYF8),-0.002,-0.06,0.089,-0.438 (active),0.017,-0.021,0.012,-0.01,0.035,0.164
AAMP (UniProt Q13685),0.027,0.115,-0.007,-0.006,0.022,-0.047,0.053,-0.03,-0.037,0.038
ARF4 (UniProt P18085),0.057,0.081,0.122,-0.018,0.081,-0.074,-0.021,0.017,-0.034,0.254 (active)
ANKZF1 (UniProt Q9H8Y5),0.031,-0.037,-0.135,0.174,-0.15,0.007,0.021,-0.068,-0.059,-0.349
ALDH9A1 isoform 3 (UniProt P49189),-0.002,-0.002,0.027,-0.042,0.015,0.063,-0.024,-0.002,-0.004,0.006
ACSL4 (UniProt O60488),0.02,-0.338 (active),0.07,0.099,0.045,-0.089,0.032,0.151,0.01,-0.311 (active)
BLOC1S3 (UniProt Q6QNY0),-0.001,0.014,0.116,0.065,0.068,-0.132,-0.012,-0.052,-0.038,0.012
ARFGAP1 (UniProt Q8N6T3),0.009,0.094,0.048,-0.016,-0.011,-0.038,0.138,0.047,-0.13,0.008
BZW2 (UniProt Q9Y6E2),0.006,-0.146,0.096,-0.037,-0.001,-0.218,0.011,0.047,-0.047,-0.072
ARL6IP6 (UniProt Q8N6S5),0.046,-0.016,0.017,-0.042,-0.005,-0.008,-0.22,-0.042,0.03,0.175
ARFRP1 (UniProt Q13795),-0.024,-0.004,0.091,-0.027,0.019,-0.159,-0.03,-0.069,0.003,0.027
ASNS (UniProt P08243),0.003,-0.015,0.044,-0.045,0.025,0.002,-0.018,-0.016,-0.026,0.031
ACP2 (UniProt P11117),0.06,-0.051,0.017,-0.016,0.023,-0.071,0,-0.031,0.016,-0.036
ADD3 isoform 2 (UniProt Q9UEY8),-0.032,0.028,0.101,-0.248,0.049,-0.211,0.047,0.089,-0.074,0.036
ADRM1 (UniProt Q16186),0.006,-0.109,-0.028,0.138,-0.036,-0.056,-0.028,0.069,0.041,-0.05
ACSF3 (UniProt Q4G176),0.018,0.063,-0.002,0.026,0.014,0.09,0.023,0.022,-0.027,0.174
AASDH (UniProt Q4L235),-0.04,0.07,0.142,-0.058,0.01,-0.066,-0.017,-0.034,-0.161,-0.236
ATOX1 (UniProt O00244),-0.051,-0.057,0.235,-0.269,0.144,0.068,0.038,-0.071,0.051,0.212
AIFM2 (UniProt Q9BRQ8),0.039,0.098,-0.013,-0.067,0.07,0.022,-0.029,-0.032,0.08,0.207 (active)
ALKBH4 (UniProt Q9NXW9),0.082,-0.033,0.172,0.029,-0.068,-0.084,0.024,0.12,0.037,-0.109
